Compounds without any hit were thinned out: in the full panel of roughly 83,000, 20% have a hit.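 Values shown are percent growth following 48 h exposure of cells in 96-well plates to a single concentration of compound; below 10 was considered active.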 A number with no mark means an inactive call. Activity calls are given as the source filed them.
How the values were obtained:
Assay in all cases: NCI-60 one-dose screen, 48 h (100 = growth as untreated, 0 = no growth, -100 = all killed)
RPMI-8226 leukemia = details: 10 µM unless noted
OVCAR-8 ovarian = details: 10 µM unless noted
OVCAR-5 ovarian = details: 10 µM unless noted
OVCAR-4 ovarian = details: 10 µM unless noted
SK-OV-3 ovarian = details: 10 µM unless noted
IGROV1 ovarian = details: 10 µM unless noted
OVCAR-3 ovarian = details: 10 µM unless noted
HS 578T breast = details: 10 µM unless noted
NCI/ADR-RES ovarian = details: 10 µM unless noted
T-47D breast = details: 10 µM unless noted
BT-549 breast = details: 10 µM unless noted
MDA-MB-435 melanoma = details: 10 µM unless noted
SW-620 colon = details: 10 µM unless noted
MCF7 breast = details: 10 µM
HCT-116 colon = details: 10 µM unless noted
HCC-2998 colon = details: 10 µM unless noted
KM12 colon = details: 10 µM unless noted

| SMILES | growth (RPMI-8226 leukemia) | growth (OVCAR-8 ovarian) | growth (OVCAR-5 ovarian) | growth (OVCAR-4 ovarian) | growth (SK-OV-3 ovarian) | growth (IGROV1 ovarian) | growth (OVCAR-3 ovarian) | growth (HS 578T breast) | growth (NCI/ADR-RES ovarian) | growth (T-47D breast) | growth (BT-549 breast) | growth (MDA-MB-435 melanoma) | growth (SW-620 colon) | growth (MCF7 breast) | growth (HCT-116 colon) | growth (HCC-2998 colon) | growth (KM12 colon) |
| --- | --- | --- | --- | --- | --- | --- | --- | --- | --- | --- | --- | --- | --- | --- | --- | --- | --- |
| COc1ccc(C2Nc3ncnc(N)c3N=C3c4ccccc4C(=O)C32)cc1 (stereo unspecified) | 80% | 108% | 98.1% | 82.8% | 84.7% | 79.4% | 83.9% | 94.5% | 105% | 80.8% | 94.3% | 96.9% | 103% | 95.5% | 95.7% | 104% | 110% |
| CC/C=C\C[C@H](O)C/C=C1/C(=O)C=C[C@@H]1C/C=C\CCCC(=O)OCCS(=O)(=O)c1ccccc1 | 14.6% | 26.3% | 121% | 84.3% | 104% | 100% | 20.7% | 36.2% | 75.2% | 18.3% | 2.95% (active) | 28.3% | 33.2% | 18.9% | -23% (active) | 53.4% | 25.6% |
| COc1cc2nc(-c3cccc4cccnc34)nc(NC3CCN(Cc4ccccc4)CC3)c2cc1OC | -48.7% (active) | -55% (active) | -90.6% (active) | -91.1% (active) | -74.7% (active) | -61.5% (active) | -85.9% (active) | -41.7% (active) | 6.52% (active) | -64.4% (active) | -65% (active) | -93.3% (active) | -74.8% (active) | -77.2% (active) | -63.7% (active) | -91% (active) | -76% (active) |
| CCOc1ccccc1CN1CCc2nc3cc(C(C)(C)C)[nH]n3c(=O)c2C1 | 101% | 103% | 97.9% | 101% | 110% | 99.5% | 106% | 100% | 91.8% | 98.6% | 106% | 104% | 105% | 98% | 102% | 98.7% | 98.2% |
| CC1=C(C(=O)OCC2CCN(C(=O)OC(C)(C)C)CC2)[C@@H](c2cccc(C#N)c2)C2=C(CC(C)(C)CC2=O)N1 | 32.3% | 37.5% | 70.2% | 67.3% | 66.5% | 45.4% | 52.4% | 64.5% | 44.7% | 56.1% | 50.3% | 41.4% | 29.6% | 30.5% | 17.1% | 75.6% | 36% |
| Nc1no[n+]([O-])c1-c1nnc2c(n1)-c1ccccc1C2=O | 18.1% | 65.7% | 83.9% | -97.5% (active) | 111% | 82.6% | -20.2% (active) | 89% | 72.1% | 61% | 80.8% | 18.8% | 29.9% | -48.9% (active) | 1.78% (active) | 68.1% | 73.1% |
| O=C(NCCCN1CCC(N2CCCCC2)CC1)C1=Cc2cc(Br)ccc2OC1 | 30.3% | 19% | 77% | 45.5% | 86.4% | 33.3% | 48.6% | 55.8% | 38.9% | 44.8% | 90% | 51.3% | 56.2% | 25.5% | 37% | 20.4% | 12.4% |
| CC(C)CCOc1ccc(-c2n[nH]c(C(F)(F)F)c2-c2cncc(C#N)c2)c(O)c1 | -31.8% (active) | 12.5% | 36.9% | 20.5% | -7.94% (active) | 46.9% | 2.95% (active) | 18% | 2.45% (active) | 2.83% (active) | 6.56% (active) | 7.91% (active) | 14.3% | 2.95% (active) | 2.41% (active) | 16.2% | 7.94% (active) |
| CCn1c(-c2nonc2Nc2ccc(OC)cc2)nc2ccccc21 | 117% | 102% | 107% | 101% | 111% | 106% | 112% | 96.7% | 96% | 97.3% | 103% | 96.8% | 104% | 110% | 97.4% | 111% | 106% |
| COc1ccc(Cn2c(Br)c3c(c2Br)-c2nc(NC(=O)c4ccc(OC)cc4)sc2CC3)cc1 | 71.8% | 61.4% | 79.4% | 49.7% | 72.9% | 38.2% | 88.6% | 58.1% | 74.7% | 68.7% | 84.2% | 61.8% | 84% | 78.5% | 75.9% | 108% | 79.9% |
| COc1ccc(-c2cn[nH]c2-c2cc(OC)c(OC)c(OC)c2)cc1OCc1ccccc1 | 8.45% (active) | 40.1% | 67.1% | 50.1% | 12.5% | 44.8% | 10.3% | 6.1% (active) | -22.2% (active) | 23.9% | 60% | -61.8% (active) | 26.6% | 17.2% | 17.6% | 34.8% | 14.7% |
| O=C1NC(=O)C(=Cc2cn(Cc3cn(Cc4ccc(Cl)cc4Cl)nn3)c3ccccc23)C(=O)N1 | 83% | 83% | 50.8% | 82.4% | 69% | 85.7% | 92.4% | 87.5% | 96.9% | 64.7% | 91.7% | 94.9% | 92.1% | 80% | 91.3% | 117% | 98.3% |
| CCOC(=O)c1cc2c(n1Cc1cccc(OC)c1)-c1oncc1CCC2 | 19.1% | 33.4% | 72.8% | 54.3% | 20.7% | 7.29% (active) | -8.41% (active) | 6.59% (active) | 12.2% | 33.1% | 42.4% | -13.4% (active) | 23.6% | 14.1% | 25.2% | 51.6% | 27.1% |
| Cc1nc2ccccc2c(/C=C/c2ccc(F)cc2)c1C(N)=O | 96.1% | 104% | 105% | 95.5% | 105% | 97.4% | 107% | 106% | 111% | 90.8% | 97.4% | 107% | 105% | 69.7% | 98.3% | 128% | 101% |
| O=C(N/N=C/c1ccccc1Cl)C(=O)Nc1cccc(C(F)(F)F)c1 | 93.9% | 83% | 97.4% | 101% | 102% | 92.9% | 115% | 111% | 98.4% | 90.2% | 112% | 98.4% | 104% | 97.3% | 92.1% | 96.6% | 103% |
| O=C(NC1CCCCC1)C(c1cccs1)N(CCc1ccccc1)C(=O)c1ccco1 (stereo unspecified) | 79.7% | 88.2% | 87.1% | 95.9% | 89.6% | 97.7% | 96.6% | 93.8% | 94.3% | 85.1% | 103% | 104% | 96.1% | 88.3% | 82.9% | 105% | 98% |
| COc1nccc2cc3c(=O)n4c(cc5ccccc54)c(=O)n3c12 | 95.7% | 111% | 107% | 97.3% | 102% | 66.9% | 103% | 106% | 100% | 68.4% | 104% | 110% | 101% | 49.1% | 104% | 104% | 103% |
| COc1cc(C2C(C#N)=C(N)OC3=C2C(=O)c2ccccc2C3=O)cc(OC)c1OC (stereo unspecified) | 18.5% | 17.4% | 44% | 74.1% | 29.9% | 47.7% | 3.34% (active) | 8.28% (active) | 70.5% | 67.3% | 41.4% | -19.7% (active) | 21.5% | 18.9% | 19.1% | 30.4% | 13.1% |
